According to PubChem BioAssay (NCATS):
Several values for one entry are separate records, joined by “and”; a condition that tells them apart may be missing. Equal entries are not always repeated. Results filed as inconclusive are left out. The source holds several records for some structures; these can differ, active in one and inactive in another. Activity calls are given as the source filed them. Unless noted, calls come from the whole dose curve; as a rule, active = well fitted curve in the direction sought with a large enough effect; inconclusive = small, poorly fitted or top-dose-only effect, or another doubt; inactive = no such curve, though single readings can be large; an effect the other way counts as inactive or inconclusive.

Experiments:
[1] = qHTS assay for small molecule activators of the p53 signaling pathway (AID 651743; active = well fitted activation curve with a large enough effect in the signal ratio, not every such curve was filed as active; the % refers to the signal ratio; note: % of control where 0% means no effect); conditions: HCT-116 p53RE-bla, beta-lactamase FRET ratio, 16 h; active compounds read high
Outline: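 Read-out is fluorescence intensity from the LiveBLAzer B/G FRET substrate, added for 2 hours at room temperature after HCT-116 p53RE-bla cells had been incubated with compounds for 16 hours at 37 C.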

[2] = qHTS assay for small molecule activators of the nuclear factor-kappa B (NF-kB) signaling pathway (AID 651749; active = well fitted activation curve with a large enough effect in the signal ratio; the % refers to the signal ratio; note: % of control where 0% means no effect); conditions: NF-kB-bla ME-180 cells, beta-lactamase FRET ratio, 16 h; active compounds read high
Outline: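 Readout: beta-lactamase reporter driven by an NF-kB response element, detected fluorescently as loss of FRET. Cells were the ME-180 line, treated 16 hr at 37C with pin-transferred compound.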

[3] = qHTS assay for environmental chemicals that activate the Aryl hydrocarbon Receptor (AhR) signaling pathway (AID 651777); conditions: 1A2-DRE human hepatoma cells, luciferase, 24 h; active compounds read high; note: % of control where 0% means no effect; nearly all actives have a fitted effect of over 15% in size
Outline: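 Human hepatoma 1A2-DRE cells stably carrying a DRE/CYP1A2 promoter–luciferase reporter, 1,200 cells/well, exposed to compound 24 hr at 37 C. Luciferase read by One-Glo luminescence after 30 min at room temperature; increased signal marks AhR activation.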

[4] = target: Peroxisome proliferator-activated receptor alpha (Homo sapiens) (UniProt Q07869); experiment: qHTS assay for small molecule agonists of the peroxisome proliferator-activated receptor alpha (PPARalpha) signaling pathway (AID 651778); conditions: PathHunter PPARalpha complementation, chemiluminescence, 6 h; max response: active compounds read high; note: potency is the fitted concentration of half-maximal effect; for max response: % of control where 0% means no effect
Sequence of Peroxisome proliferator-activated receptor alpha (Homo sapiens) (Q07869 whole entry, looked up): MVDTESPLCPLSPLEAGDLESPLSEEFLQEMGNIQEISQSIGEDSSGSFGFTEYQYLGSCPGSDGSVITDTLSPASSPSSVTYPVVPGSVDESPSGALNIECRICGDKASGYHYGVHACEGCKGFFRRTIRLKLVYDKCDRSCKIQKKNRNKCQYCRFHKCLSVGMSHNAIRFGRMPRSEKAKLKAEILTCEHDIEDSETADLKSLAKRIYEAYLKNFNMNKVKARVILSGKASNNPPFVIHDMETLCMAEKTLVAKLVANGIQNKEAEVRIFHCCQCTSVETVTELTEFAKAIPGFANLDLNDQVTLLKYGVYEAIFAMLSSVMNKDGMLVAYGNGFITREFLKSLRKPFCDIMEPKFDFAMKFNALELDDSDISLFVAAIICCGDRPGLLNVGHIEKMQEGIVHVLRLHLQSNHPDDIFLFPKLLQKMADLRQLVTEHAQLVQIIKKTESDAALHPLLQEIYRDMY
Outline: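 Chemiluminescence from complemented enzyme reported PPARalpha activation in cells after 6 hr of compound treatment at 37 C. The detection reagent was incubated for 60 min at room temperature, and compounds were scored as agonists.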

[5] = qHTS assay for small molecule agonists of the antioxidant response element (ARE) signaling pathway (AID 651741; active = well fitted activation curve with a large enough effect in the signal ratio; the % refers to the signal ratio; note: potency is the fitted concentration of half-maximal effect; for activation: % of control where 0% means no effect); conditions: HepG2 ARE-bla reporter, beta-lactamase FRET ratio, 16 h; series mostly up to 96 µM
Outline: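 Quantitative HTS in HepG2 cells stably expressing an ARE-beta-lactamase reporter; 16 h compound exposure at 37 C, followed by 2 h room-temperature incubation with LiveBLAzer B/G FRET substrate and fluorescence measurement.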

[6] = qHTS assay for small molecule disruptors of the mitochondrial membrane potential - 1 hr assay (AID 651754; calls by dose curve; note: nearly all actives have a fitted effect of over 35% in size; note: potency is the fitted concentration of half-maximal effect); conditions: series mostly up to 92.2 µM
Outline: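 HepG2 cells, attached overnight, were exposed to compound for 1 hr at 37C, then stained 30 min with a potentiometric dye. Ratio of red aggregate (590nm) to green monomer (535nm) fluorescence reports membrane potential; collapse shifts signal toward green.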

[7] = qHTS assay for small molecule disruptors of the mitochondrial membrane potential - 5 hr assay (AID 651755; calls by dose curve; note: nearly all actives have a fitted effect of over 40% in size; note: potency is the fitted concentration of half-maximal effect); conditions: JC-1-type ratio dye; series mostly up to 92.2 µM
Outline: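 HepG2, 2,000 cells/well, overnight attach; cpd or DMSO 5 hr, 37C/5% CO2; Mito-MPS 30 min 37C; fluor 490/535 + 540/590 nm.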

[8] = target: Tumor necrosis factor (Homo sapiens) (UniProt P01375); experiment: qHTS assay to identify small molecules that stimulate Tumor Necrosis Factor-alpha (TNF-alpha) secretion (AID 651757; active = well fitted curve in the direction sought with a large enough effect in the signal ratio; the % refers to the signal ratio; note: 0% is about no effect); conditions: Human cells, HTRF 665/615 ratio; series mostly up to 92.2 µM
Sequence of Tumor necrosis factor (Homo sapiens) (P01375 whole entry, looked up): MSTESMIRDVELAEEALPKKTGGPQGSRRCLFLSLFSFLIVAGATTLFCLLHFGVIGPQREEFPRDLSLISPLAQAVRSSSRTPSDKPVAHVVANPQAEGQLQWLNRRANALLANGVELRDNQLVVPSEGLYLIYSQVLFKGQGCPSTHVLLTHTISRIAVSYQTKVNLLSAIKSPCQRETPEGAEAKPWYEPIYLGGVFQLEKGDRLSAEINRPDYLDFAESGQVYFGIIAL
Outline: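 THP-1 cells (3000/well) exposed to compounds 17 hrs at 37 C. Secreted TNF-alpha detected by HTRF with cryptate- and XL665-labeled anti-TNF-alpha antibodies after 3 hr at room temperature.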

[9] = target: Nuclear receptor ROR-gamma (Homo sapiens) (UniProt P51449); experiment: qHTS assay for small molecule antagonists of the retinoid-related orphan receptor gamma (ROR-gamma) signaling pathway (AID 651802); conditions: ROR-gamma antagonist cell reporter assay; series mostly up to 92.2 µM; note: nearly all actives have a fitted effect of over 60% in size; note: potency is the fitted concentration of half-maximal effect
Sequence of Nuclear receptor ROR-gamma (Homo sapiens) (P51449 whole entry, looked up): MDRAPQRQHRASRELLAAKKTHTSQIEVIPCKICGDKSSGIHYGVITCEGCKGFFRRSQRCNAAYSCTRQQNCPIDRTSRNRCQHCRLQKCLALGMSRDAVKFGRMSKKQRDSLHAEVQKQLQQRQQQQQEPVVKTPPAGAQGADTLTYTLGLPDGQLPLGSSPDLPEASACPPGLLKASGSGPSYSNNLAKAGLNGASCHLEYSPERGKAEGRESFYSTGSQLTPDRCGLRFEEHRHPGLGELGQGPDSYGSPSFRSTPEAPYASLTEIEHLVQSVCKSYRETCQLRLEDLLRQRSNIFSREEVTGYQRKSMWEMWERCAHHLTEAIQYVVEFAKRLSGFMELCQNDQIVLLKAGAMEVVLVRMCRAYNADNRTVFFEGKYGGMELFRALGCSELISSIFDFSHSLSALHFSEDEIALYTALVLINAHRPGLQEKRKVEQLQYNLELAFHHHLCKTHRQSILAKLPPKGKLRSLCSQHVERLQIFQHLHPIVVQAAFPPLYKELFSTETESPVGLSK
Outline: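 CHO cells with TET-inducible ROR-gamma and RORE-luciferase reporter, dosed then doxycycline-induced. After 16 h at 37C, One-Glo luminescence read; decreased signal indicates antagonism.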

[10] = Cell Proliferation Assay against the TMD8 Cell Line (Caspase readout at 16 hrs) (AID 651712); conditions: TMD8 lymphoma cells, caspase activation luminescence; series mostly up to 46.1 µM
Outline: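 Apoptotic response of TMD8 cells was judged from caspase 3/7 activation following a 16 hour compound incubation at 37 °C. Luminescent signal was converted to percent activity, with DMSO set as 0% and 9.2 uM final bortezomib as 100%.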

[11] = qHTS for small molecule inhibitors of Yes1 kinase: Counter Assay (AID 686950); conditions: series mostly up to 76.9 µM;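 note: no kinase present so only ADP-Glo detection of a fixed ADP amount is tested; luminescence from ADP-Glo reporting ADP in a fixed ATP and ADP mixture; 0% = DMSO wells with ATP plus ADP and -100% = ATP-only wells without ADP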
Outline: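 Luminescence read-out from ADP-Glo quantifies a fixed ADP amount (0.02 mM ADP with 0.08 mM ATP) after 60 min at room temperature; signal is normalized between DMSO wells with ATP/ADP and with 0.1 mM ATP alone.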

[12] = Cell Proliferation Assay against the TMD8 Cell Line (Caspase readout at 8 hrs) (AID 651713); conditions: TMD8 lymphoma cells, caspase activation luminescence; series mostly up to 46.1 µM; note: potency is the fitted concentration of half-maximal effect
Outline: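 TMD8 cells in RPMI plus 5% FBS were treated with compound for 8 h at 37C. Caspase 3/7 activation was read by Caspase-Glo luminescence. Percent activity was scaled from DMSO (0%) to 9.2 uM bortezomib final (100%).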

[13] = qHTS assay to identify small molecules that stimulate interleukin-8 (IL-8) secretion (AID 651758; active = well fitted activation curve with a large enough effect in the signal ratio; the % refers to the signal ratio; note: 0% is about no effect); conditions: HTRF ratio (665/615); series mostly up to 92.2 µM
Outline: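 Secreted IL-8 measured by TR-FRET sandwich (cryptate and XL665 antibodies) from THP-1 cells exposed to compound overnight (16 hrs, 37 C).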

[14] = qHTS for Inhibitors of Ubiquitin-specific Protease USP2a Using CHOP2 as the Reporter: K633 Counterscreen (AID 652168); conditions: No-enzyme DiUb K48 IQF substrate fluorescence interference, kinetic; series mostly up to 57.5 µM; note: % of control where 0% means no effect
Outline: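 Cell-free interference counterscreen without USP2a: compounds pinned into enzyme-free buffer (20 mM Tris pH 8, 2 mM beta-mercaptoethanol, 0.05% Chaps), then DiUb K48-4IQF substrate added (100 nM stock); fluorescence read kinetically, Ex 525/Em 598.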

[15] = qHTS for Inhibitors of Ubiquitin-specific Protease USP2a Using CHOP2 as the Reporter: Cytotox Assay (AID 652170); conditions: HCT116 viability, CellTiter-Glo luminescence, 72 h; series mostly up to 46.1 µM;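 note: plate controls were DMSO-treated cells for no effect and wells without cells for full effect; nearly all actives have a fitted effect of over 70% in size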
Outline: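 HCT116 human colon cancer cells, 600 per well in DMEM with 10% FBS, exposed to compounds for 72 hr at 37 deg C. ATP measured by CellTiter-Glo luminescence, normalized to DMSO cells and no-cell background.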

[16] = target: Tyrosine-protein kinase Yes (Homo sapiens) (UniProt P07947); experiment: qHTS for small molecule inhibitors of Yes1 kinase: Primary Screen (AID 686947); conditions: Yes1 kinase biochemical qHTS inhibition; series mostly up to 76.9 µM;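 note: plate controls were DMSO with enzyme for no effect and no-enzyme DMSO wells for full effect; nearly all actives have a fitted effect of over 60% in size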
Sequence of Tyrosine-protein kinase Yes (Homo sapiens) (P07947 whole entry, looked up): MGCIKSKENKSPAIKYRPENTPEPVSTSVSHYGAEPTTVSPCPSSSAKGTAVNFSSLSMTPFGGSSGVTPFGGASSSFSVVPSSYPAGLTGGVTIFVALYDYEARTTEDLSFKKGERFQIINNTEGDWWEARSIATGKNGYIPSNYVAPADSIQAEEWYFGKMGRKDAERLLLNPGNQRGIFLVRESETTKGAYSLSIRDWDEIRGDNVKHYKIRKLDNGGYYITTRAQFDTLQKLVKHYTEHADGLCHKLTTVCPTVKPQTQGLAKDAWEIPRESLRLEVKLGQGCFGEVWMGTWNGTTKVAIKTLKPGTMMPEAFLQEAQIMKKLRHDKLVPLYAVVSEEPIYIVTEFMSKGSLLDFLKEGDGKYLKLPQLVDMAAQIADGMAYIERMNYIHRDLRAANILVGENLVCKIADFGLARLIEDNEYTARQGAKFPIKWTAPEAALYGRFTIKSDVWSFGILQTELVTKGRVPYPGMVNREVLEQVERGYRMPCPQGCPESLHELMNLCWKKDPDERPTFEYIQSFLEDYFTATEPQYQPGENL
Outline: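 Yes1 (4 nM) preincubated 20 min with compound, then 60 min room-temperature reaction with 0.1 mM ATP and 0.3 mg/mL poly(E4Y) in pH 7.5 Tris, 10 mM MgCl2. ADP measured by ADP-Glo luminescence, normalised to enzyme/no-enzyme controls.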

[17] = target: Arylsulfatase A (Homo sapiens) (UniProt P15289); experiment: qHTS screen for enhancers of Arylsulfatase A (ASA1): LOPAC Validation Assay (AID 720538); conditions: ASA enzyme activity, LOPAC qHTS enhancer assay; series mostly up to 57.5 µM
Sequence of Arylsulfatase A (Homo sapiens) (P15289 whole entry, looked up): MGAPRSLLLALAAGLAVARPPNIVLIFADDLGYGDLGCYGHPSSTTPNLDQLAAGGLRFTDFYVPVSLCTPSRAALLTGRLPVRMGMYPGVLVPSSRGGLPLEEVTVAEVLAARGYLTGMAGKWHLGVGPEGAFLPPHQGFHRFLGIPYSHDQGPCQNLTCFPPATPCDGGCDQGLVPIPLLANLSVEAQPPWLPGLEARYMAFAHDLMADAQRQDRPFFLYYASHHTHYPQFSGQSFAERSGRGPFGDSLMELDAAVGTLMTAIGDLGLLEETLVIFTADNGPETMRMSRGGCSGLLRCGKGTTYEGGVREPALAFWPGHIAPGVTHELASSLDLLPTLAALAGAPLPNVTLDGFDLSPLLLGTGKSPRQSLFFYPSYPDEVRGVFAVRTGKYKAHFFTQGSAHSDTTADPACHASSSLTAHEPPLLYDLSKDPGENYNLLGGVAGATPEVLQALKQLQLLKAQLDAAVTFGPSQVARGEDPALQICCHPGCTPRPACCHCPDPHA
Outline: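 First, ASA-I179S fibroblasts from an MLD patient adhered for 6 hrs. Next, compounds were added for 48h. Then pNCS substrate (0.5mM final) with lysis buffer reacted 14h at room temperature before NaOH stop and fluorescence measurement.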

[18] = qHTS for compounds that reverse cellular toxicity of Amyloid beta (A-beta) peptide in yeast: LOPAC Validation Assay (AID 720559); conditions: yeast expressing A-beta; series mostly up to 46.1 µM;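 note: plate controls were DMSO for no effect and equimolar ferric chloride plus clioquinol rescue for full effect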
Outline: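 Activity is expressed relative to DMSO and an equimolar ferric chloride/clioquinol mix. Compounds were pinned into medium with A-beta-expressing yeast, grown 48 hr at 30 C, then read by absorbance at 600 nm.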

[19] = qHTS for Activators of Parkin Expression: LOPAC Validation Assay (NLuc Reporter) (AID 720572;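 note: 0% = DMSO and 100% = positive control compound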); conditions: Parkin promoter NanoLuc reporter cells, luminescence, percent of positive control, DMSO as zero; series mostly up to 46.1 µM
Outline: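 Parkin promoter-driven FLuc/NLuc neuronal reporter cells; 24 h plating, 7-pt dose response, 24 h at 37 C/5% CO2; FLuc then NanoLuc reagent, 10 min each, luminescence; DMSO/positive control normalized.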

[20] = qHTS for Activators of Parkin Expression: LOPAC Validation Assay (FLuc Reporter) (AID 720573;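 note: 0% = DMSO and 100% = positive control compounds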); conditions: Cell line, PRKN promoter firefly luciferase reporter, vehicle wells = 0, positive control = 100%; series mostly up to 46.1 µM
Outline: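 A neuronal cell line harbouring FLuc and NLuc reporters behind the Parkin promoter was exposed to compounds for 24 h. Firefly luciferase signal, measured after 10 min with detection reagent, was scaled to DMSO and positive-control wells.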

S=P(N1CC1)(N1CC1)N1CC1
inactive: activation [1] 23.1% | activation [2] 0.913% | activation [3] 0.0951% | max response [4] -1.18%

O=C(N[C@H](CO)[C@H](O)c1ccc([N+](=O)[O-])cc1)C(Cl)Cl
inactive: Potency [5] | activation [1] 0.234% and 2.8% | activation [2] -1.34% and 1.06% | Potency [6] | Potency [7] | outcome [8] | activation [3] 2.18% and 1.42% | max response [4] 0.618% and -1.35% | Potency [9]

COc1cc2c(Nc3ccc(Br)cc3F)ncnc2cc1OCC1CCN(C)CC1
inactive: outcome [10] | outcome [11]

CCc1cc(C(N)=S)ccn1
inactive: Potency [5] | activation [1] -0.635% and 1.18% | activation [2] 0.391% and -1.64% | Potency [6] | Potency [7] | outcome [8] | max response [4] -3.66% and -3.46% | Potency [9]

COc1ccc2cc3[n+](cc2c1OC)CCc1cc2c(cc1-3)OCO2
inactive: activation [1] 9.7% | max response [4] -3.31% | Potency [9]
active: Potency [5] 33.5 µM | Potency [6] 21.1 µM | Potency [7] 9.44 µM

CC[C@H](C)C(=O)O[C@H]1C[C@@H](C)C=C2C=C[C@H](C)[C@H](CC[C@@H]3C[C@@H](O)CC(=O)O3)[C@H]21
active: Potency [9] 4.73 µM
inactive: activation [1] -3.22% | activation [2] -1.44% | Potency [7] | outcome [8] | activation [3] -1.02% | max response [4] 1.65%

Cc1ccnc2c1NC(=O)c1cccnc1N2C1CC1
inactive: Potency [5] | activation [1] -7.19% | outcome [8] | activation [3] 0.221% | max response [4] -3.94% | Potency [9]

NC1(c2ccc(-c3nc4ccn5c(=O)[nH]nc5c4cc3-c3ccccc3)cc2)CCC1
active: Potency [12] 26.4 µM
inactive: outcome [11]

Cc1ncc([N+](=O)[O-])n1CCO
inactive: Potency [5] | activation [1] -1.78% | outcome [13] | activation [3] -0.201% | max response [4] -0.879% | Potency [9]

Cc1nnc(NS(=O)(=O)c2ccc(N)cc2)s1
inactive: Potency [5] | activation [1] -1.27% | outcome [8] | activation [3] -0.461% | max response [4] 6.59% | Potency [9]

Cc1cc(NS(=O)(=O)c2ccc(N)cc2)no1
inactive: Potency [5] | activation [1] -3.47% | outcome [8] | activation [3] -0.784% | max response [4] -1.17% | Potency [9] | outcome [14] | outcome [15]

NC(N)=NC(N)=NCCc1ccccc1
active: Potency [5] 37.6 µM | Potency [4] 35.5 µM | Potency [9] 16.8 µM
inactive: activation [1] 7.9% and 8.21% | activation [2] 0.778% and 0.59% | outcome [8] | activation [3] 1.08% and -0.702% | max response [4] -1.6%

Cc1noc(NS(=O)(=O)c2ccc(N)cc2)c1C
inactive: Potency [5] | activation [1] -3.81% and -3.88% | activation [2] -1.4% and -1.01% | outcome [8] | activation [3] 0.11% and 1.55% | max response [4] 0.0609% and -2.74%

NNC(=O)c1ccncc1
inactive: Potency [5] | activation [1] 0.245% | activation [2] -1.16% | Potency [6] | Potency [7] | outcome [8] | outcome [13] | activation [3] 4.86% | max response [4] -1.45% | Potency [9]

N=C(N)c1ccc(OCCCCCOc2ccc(C(=N)N)cc2)cc1
inactive: activation [2] 0.454% and 0.519% | outcome [8] | max response [4] -3.05% and -5.88%

OC(Cn1cncn1)(Cn1cncn1)c1ccc(F)cc1F
inactive: activation [1] -0.436% | activation [2] -1.38% | activation [3] -1.75% | max response [4] -1.95%

CCN(CC)CCn1c(=O)c(Cc2ccc(OC)cc2)nc2ccccc21
inactive: outcome [10] | Potency [12] | outcome [16] | outcome [11] | outcome [17] | outcome [18] | outcome [19] | outcome [20]

CC1=NN(c2ccccc2)C(=O)C1
inactive: activation [1] -1.06% and 1.05% | activation [2] 1.02% and -0.66% | outcome [8] | max response [4] -0.816% and -5.33% | Potency [9]
